Assay [1] is described as follows: NCI Yeast Anticancer Drug Screen. Data for the rad50 strain (AID 155).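 Also: 0% = growth of vehicle-only cultures of the same strain.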 The following applies: S. cerevisiae rad50 strain growth inhibition; at 50.0 µM; stronger effect = higher value. The gist of the method: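 Yeast carrying a defined DNA repair defect were exposed to test compounds, and growth was compared with vehicle-treated controls to give percent inhibition.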
Assay [2] is described as follows: NCI Yeast Anticancer Drug Screen. Data for the mec2-1 strain (AID 157). Particulars: S. cerevisiae mec2-1 strain, at 50.0 µM, stronger effect = higher value. The gist of the method: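 Strain: mec2-1 (DNA repair/cell cycle alteration). Compound exposure, then growth measured; inhibition expressed relative to vehicle.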
Assay [3] can be described thus: NCI Yeast Anticancer Drug Screen. Data for the sgs1 mgt1 strain (AID 161).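 Also: 0% = growth of cultures given vehicle only.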 Particulars: S. cerevisiae sgs1 mgt1 strain, at 50.0 µM, stronger effect = higher value. The gist of the method:
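Test agents were incubated with a DNA-repair-mutant yeast strain. Growth was then read and compared against vehicle-treated controls.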

Assay [4] can be described thus: NCI Yeast Anticancer Drug Screen. Data for the cln2 rad14 strain (AID 165).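 Also: 0% = growth equal to vehicle treated cultures.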 Particulars: S. cerevisiae cln2 rad14 strain, at 50.0 µM, stronger effect = higher value. The gist of the method:
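Compounds are applied to the cln2 rad14 yeast strain, and growth is then compared with that of vehicle-treated cultures to give inhibition.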

A short description of assay [5]: NCI Yeast Anticancer Drug Screen. Data for the bub3 strain (AID 167). The following applies: S. cerevisiae bub3 mutant strain, at 50.0 µM, stronger effect = higher value. In outline:
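Compounds were applied to a genetically altered yeast strain carrying a cell-cycle control defect. Growth inhibition was scored against vehicle-treated controls.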

A short description of assay [6]: NCI Yeast Anticancer Drug Screen. Data for the mlh1 rad18 strain (AID 175). The following applies: S. cerevisiae mlh1 rad18 strain growth inhibition; at 50.0 µM; stronger effect = higher value. In outline: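 Read-out is yeast growth inhibition, calculated against vehicle-only controls. The compound was applied to a strain engineered with DNA damage repair alterations.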

Among the data in PubChem BioAssay (NCI) are growth inhibition values, retold here.

About 79,000 compounds went through this panel and 15% of them were active in at least one assay; those are over-represented in the sample as a whole. Unmarked numbers belong to inactive results. Active and inactive are the calls of the source. Rule as the data show it: active = growth inhibition above about 70%; inactive = the rest.

For the compound `Brc1cc(Br)c2c(c1)CN(C1CCCCC1)CO2` (tested in a mixture with another compound), the growth inhibition is -0.15% in assay [1]; 3.85% in assay [2]; -0.4% in assay [3]; -18.9% in assay [4]; -1.6% in assay [5]; -7.45% in assay [6].
For the compound `Cc1ccc(/C=C/C(=O)c2sc(-n3nc(-c4ccccc4)cc3-c3ccccc3)nc2C)cc1`, the growth inhibition in assay [1] is -2.3%; in assay [2], -6.85%; in assay [3], -29.9%; in assay [4], 5.6%; in assay [5] it was 20.1%; in assay [6], -7.4%.
In the case of `O=C(N=C1[Se]C(=Nc2ccccc2)C(=Nc2ccccc2)N1c1ccc(Cl)cc1)c1ccccc1`, the growth inhibition in assay [1] was -13.8%; in assay [2], -10.4%; in assay [3], -27.1%; in assay [4] it was -22.9%; in assay [5], -9.25%; in assay [6], -21.4%.
For the compound `N#C/C(=C\c1c(S(=O)(=O)O)sc2ccccc12)C(N)=O` (tested in a mixture with another compound), the growth inhibition in assay [1] was 30.3%; in assay [2], 10.1%; in assay [3] it was 17.1%; in assay [4], 25.3%; in assay [5] it was -0.9%; in assay [6], 21.8%.
Consider `CCOC(=O)[C@H]1Nc2ccc(Cl)cc2[C@H]2c3ccccc3O[C@H]21`, for which the growth inhibition in assay [1] is 4.85%; in assay [2], -22.3%; in assay [3], -23.1%; in assay [4] it was 8.35%; in assay [5], -19.7%; in assay [6], -19.4%.
Turning to `Oc1cc2c(cc1C(c1ccc(F)cc1)N1CCCC1)OCO2` (stereo unspecified), the growth inhibition was 33.1% in assay [1]; 19.5% in assay [2]; 39.9% in assay [3]; -15.6% in assay [4]; 37.9% in assay [5]; 35.1% in assay [6].
On to `CC1(CO)COC(c2ccccc2)=N1` (stereo unspecified), for which the growth inhibition was 4.65% in assay [1]; 2.85% in assay [2]; 4.55% in assay [3]; -8.9% in assay [4]; -1.3% in assay [5]; 0.75% in assay [6].
In the case of `N#Cc1ccc(CSC2=C(c3ccc(Cl)cc3)S/C(=C3\SC(SCc4ccc(C#N)cc4)=C(c4ccc(Cl)cc4)S3)S2)cc1`, the growth inhibition is -16.8% in assay [1]; -15.3% in assay [2]; -19.9% in assay [3]; 7.7% in assay [4]; -8.4% in assay [5]; -25.9% in assay [6].
As to `COc1cccc2c1CCC(=O)C2`, the growth inhibition was -31.7% in assay [1]; -44.8% in assay [2]; -35.1% in assay [3]; 8% in assay [4]; -44.8% in assay [5]; -18.3% in assay [6].
Consider `O=C1C(O)=C(c2ccccc2)C(=O)N1Cc1ccccc1`, for which the growth inhibition in assay [1] was 7.25%; in assay [2], -4.7%; in assay [3], 4.55%; in assay [4], -39%; in assay [5] it was 3.4%; in assay [6], -6.6%.
Consider `CCOC(=O)NC(=S)C1=C(N2CCOCC2)CCC1`, for which the growth inhibition in assay [1] was -16.1%; in assay [2], -34.4%; in assay [3], 1.95%; in assay [4], 7.25%; in assay [5], -28.4%; in assay [6], 6.45%.
In the case of `Cc1cc(=O)c(O)c(C)o1`, the growth inhibition is -1.4% in assay [1]; -2.9% in assay [2]; -3.4% in assay [3]; 2.5% in assay [4]; -0.05% in assay [5]; -1.7% in assay [6].
For `C=C1C2CCC3(CCC4C5(C)CCCC4(CN(C(C)=O)C5)C3C2)C1O` (stereo unspecified), the growth inhibition in assay [1] was 11.2%; in assay [2] it was -5.1%; in assay [3], 10.3%; in assay [4], 1.4%; in assay [5], 6.25%; in assay [6], 8.95%.
`O=C1OC(C(=O)O)Cc2ccccc21` (stereo unspecified): the growth inhibition is -16.1% in assay [1]; -15.2% in assay [2]; -3.15% in assay [3]; -5.1% in assay [4]; -2.3% in assay [5]; -13.3% in assay [6].
On to `COC1OCCCO1`, for which the growth inhibition in assay [1] was -12.6%; in assay [2], 11.6%; in assay [3] it was -6.45%; in assay [4], -6.75%; in assay [5], -0.1%; in assay [6], -12.5%.
On to `NNC(=O)/C(NC(=O)c1ccccc1)=C(\N)c1cccc([N+](=O)[O-])c1`, for which the growth inhibition is -34.4% in assay [1]; -30.4% in assay [2]; 11.7% in assay [3]; 3.25% in assay [4]; -13.1% in assay [5]; 0.9% in assay [6].
On to `CCOc1ccc2nc(NC(=O)C(=O)C(C(=O)c3ccccc3-c3ccccc3)C3OC(=O)c4ccccc43)sc2c1` (stereo unspecified), for which the growth inhibition is -18.7% in assay [1]; 23.9% in assay [2]; -19% in assay [3]; 23.1% in assay [4]; -32.1% in assay [5]; -28.6% in assay [6].
Take `COc1cc(CCNC2=CC(=O)c3ncccc3C2=O)ccc1O`: the growth inhibition was 31.6% in assay [1]; 34% in assay [2]; -8.25% in assay [3]; 4.95% in assay [4]; 5.8% in assay [5]; 14.3% in assay [6].
Take `COc1ccc(/C=C\c2cc(OC)c(OC)c(OC)c2)cc1OC(=O)CC(N)C(=O)O` (stereo unspecified): the growth inhibition in assay [1] was -19.6%; in assay [2], -10.3%; in assay [3], -8.65%; in assay [4] it was -6.65%; in assay [5], -1.55%; in assay [6], -5.8%.
As to `c1ccc(/C2=C(\c3ccccc3)CSSSSC2)cc1`, the growth inhibition is 68.5% in assay [1]; 48.4% in assay [2]; 45.4% in assay [3]; 43.2% in assay [4]; 62.9% in assay [5]; 89% (active) in assay [6].
For the compound `CC(=O)c1c(C)cc(C)nc1C`, the growth inhibition in assay [1] is 14.8%; in assay [2], -12.2%; in assay [3] it was 17.4%; in assay [4] it was 10%; in assay [5] it was 30.6%; in assay [6], 9%.
